Source: PubChem (several laboratories)
aSyn UTR inh = 5' untranslated region of α-synuclein, MLPCN primary screen | hit rate 0.82% among 300,000 | inhibition, % (tested at 7.5 µM) | AID 1813 | alpha-synuclein 5'UTR reporter, inhibitor activity; in the data active = inhibition above about 60%; inconclusive = no clear call, values can overlap the other calls;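 note: H4 neuroglioblastoma cells stably carrying SNCA 5'UTR luciferase fusion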
Platelet DG rel = platelet dense granule release activity. human platelet-rich plasma, SFLLRN dense granule ATP release, luminescence. inhibition, %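 (compounds screened at 7.5 µM in platelet-rich plasma)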. hit rate 0.22% among 300,000;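 active = mean replicate score, as percent of positive control, at or above 50; inconclusive = mean below 50 but at least one replicate at or above 50; inactive = mean and every replicate below 50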
KLF5 inh = suppresses KLF5 promoter-driven expression. DLD-1 KLF5 promoter-luciferase reporter, luminescence. inhibition, % at 5 µM. hit rate 0.23% among 290,000. AID 1700;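 active = inhibition above a per-plate limit of that plate's mean compound inhibition plus 3 SD, cut at about 60% in these data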;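 note: higher means less KLF5 promoter-driven luciferase light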
HIF act = HIF pathway transcriptional activation; U2OS HRE-luciferase reporter, luminescence; normalized: DMSO 0%, desferrioxamine 100%; activation, % at 7.5 µM (by protocol); hit rate 0.32% among 300,000; AID 1910;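 active = mean activation of at least 10% of the iron chelator positive control signal, with at least half of replicates also reaching 10%; inconclusive = mean and replicate majority disagree about reaching 10%; inactive = mean and most replicates under 10%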
Wee1 degr inh = inhibitors of human Wee1 degradation; P30291; hit rate 1.2% among 220,000; reporter increase, % at 5 µM; HeLa Luc-Wee1K328M stability, luciferase luminescence; 100% = proteasome inhibitor MG132 effect;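 active = activation above the mean of all tested compounds plus 3 SD, set per screening run, cut at about 8.8% in these data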;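 note: cells exposed to compound for 20 h before luminescence read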
Target sequence (P30291 whole entry K328M): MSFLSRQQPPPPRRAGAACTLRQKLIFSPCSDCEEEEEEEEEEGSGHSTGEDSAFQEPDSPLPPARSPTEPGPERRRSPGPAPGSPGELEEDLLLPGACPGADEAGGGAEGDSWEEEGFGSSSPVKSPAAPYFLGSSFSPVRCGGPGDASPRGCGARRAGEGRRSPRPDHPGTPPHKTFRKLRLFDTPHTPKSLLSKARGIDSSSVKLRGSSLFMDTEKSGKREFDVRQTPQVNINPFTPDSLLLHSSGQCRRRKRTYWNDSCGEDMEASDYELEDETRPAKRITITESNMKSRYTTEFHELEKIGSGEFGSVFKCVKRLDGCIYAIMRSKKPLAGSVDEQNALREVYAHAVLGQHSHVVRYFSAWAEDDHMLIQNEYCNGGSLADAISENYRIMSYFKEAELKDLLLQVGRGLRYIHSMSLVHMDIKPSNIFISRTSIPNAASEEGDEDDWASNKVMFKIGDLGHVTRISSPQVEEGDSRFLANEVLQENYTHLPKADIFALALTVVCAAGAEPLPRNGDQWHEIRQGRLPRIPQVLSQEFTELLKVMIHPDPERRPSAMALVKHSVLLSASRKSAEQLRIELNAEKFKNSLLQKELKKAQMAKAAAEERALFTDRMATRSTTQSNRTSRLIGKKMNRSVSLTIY
Wee1 degr conf = confirmation of human Wee1 degradation inhibitors; shares compounds with Wee1 degr inh; HeLa Luc-Wee1K328M degradation, luminescence; vehicle 0%, proteasome-blocked wells 100%; activation, % at 5 µM; hit rate 4% among 1,100; in the data active = activation above about 8.9%
Each line names hits and unclear results; the compound was inactive in the other large screens (follow-up assays come after a bar, where shown). A selection: hits, their analogues and other compounds. The true share with any hit is near 2.1%.

Clc1ccc(Nc2nc(C3CC3)cs2)cc1	Wee1 degr inh 12 | Wee1 degr conf inactive
COc1ccccc1N1CCN(C2=Nc3cccc4cccc2c34)CC1	Wee1 degr inh 15.3 | Wee1 degr conf inactive
Cc1ccc(Cl)cc1-n1c(=O)cc(N2CCN(C(=O)c3ccco3)CC2)[nH]c1=O	Wee1 degr inh 14 (no result: HIF act) | Wee1 degr conf inactive
CCC(C)n1c(=O)c2sccc2n2c(CCCC(=O)N3CCC(C(N)=O)CC3)nnc12 (centres undefined)	none (no result: Wee1 degr inh)
Cc1ccc(O)c(NC(=O)C2CC(c3c(F)cccc3Cl)=NO2)c1 (centres undefined)	none
Cc1cc(C(=O)NCCc2ccccc2)ccc1[N+](=O)[O-]	none
CC1CC(C)CN(C(=O)Nc2ccccc2F)C1 (centres undefined)	Wee1 degr inh 18.9 | Wee1 degr conf inactive
O=C(NC(CO)(CO)CO)c1coc(=O)c(Br)c1	none
COc1ccc(CN(C)C(C)C(=O)Nc2ccc(S(=O)(=O)N3CCCC3)cc2)c(OC)c1OC (centres undefined)	none
O=C(CN1N=C(c2ccc(Cl)cc2)CCC1=O)NCc1cccs1	Wee1 degr inh 12 | Wee1 degr conf inactive
O=C(CCCN1C(=O)C2CC=CCC2C1=O)Nc1cccc(F)c1 (centres undefined)	none (no result: Wee1 degr inh)
Cc1cc(SCC(=O)N(C)CC(=O)Nc2ccc(F)cc2)nc2ccccc12	none
CN1CCN(C(=O)C2CC(c3c(F)cccc3Cl)=NO2)CC1 (centres undefined)	Wee1 degr inh 13 | Wee1 degr conf inactive
CC(C)c1ccc(-c2nnc(N)s2)cc1	Wee1 degr inh 12 | Wee1 degr conf inactive
CCOCCn1cnc2sc(C(=O)Nc3nc(C)c(C(=O)OCC)s3)c(C)c2c1=O	none (no result: aSyn UTR inh, Platelet DG rel, HIF act)
Cc1ccc(C2OC3=C(C(=O)CC(C)(C)C3)C(N)=C2C#N)o1 (centres undefined)	Wee1 degr inh 15 | Wee1 degr conf inactive
Cc1oc2ccc(O)cc2c1C(=O)c1ccccc1	none (no result: Wee1 degr inh)
c1ccc(-c2cc3c(ccc4nonc43)nn2)cc1	none
Cc1ccccc1/C=C1\CCCc2ccccc2C1=O	none
CCN(C(=O)CSc1nnc(C)n1-c1ccccc1)C1CCS(=O)(=O)C1 (centres undefined)	Platelet DG rel inconclusive
O=C(NCc1ccccc1Cl)C1CCC(=O)N(CC2CCCCC2)C1 (centres undefined)	none (no result: Wee1 degr inh)
O=C(c1ccc(Br)o1)N1CCN(c2ccc3nnc(-c4ccccc4)n3n2)CC1	Wee1 degr inh 14 | Wee1 degr conf inactive
O=C(CCSCc1ccccc1F)NCc1cccs1	Wee1 degr inh 11 | Wee1 degr conf inactive
COc1cc(OC)c(NC(=O)/C=C/C(=O)O)cc1Cl	Wee1 degr inh 12 | Wee1 degr conf inactive
Cc1ccccc1CNCc1cccnc1	none
COc1ccccc1Oc1ccc(S(=O)(=O)N2CCCCC2)cc1NC(=O)CCNC(C)=O	none (no result: Wee1 degr inh)
Cc1ccc2nc(NC(=O)c3ccccc3F)sc2c1	none (no result: Wee1 degr inh)
O=C(Nc1nc(-c2ccc(Cl)cc2Cl)cs1)c1ccc(OCC2CCCO2)cc1 (centres undefined)	none
COc1cccc(/C=N/NC(=O)c2ccoc2C)c1	none
O=C(NC(=S)Nc1ccc2c(c1)OCCO2)c1cccc2ccccc12	Wee1 degr inh 11.9 | Wee1 degr conf inactive
COc1ccc2nc(NC(=O)CSc3nc(C)cc(=O)[nH]3)sc2c1	none
CCNCc1ccc(OCc2ccccc2F)c(OC)c1	none
CCCCn1c(N)c(N(CC)C(=O)c2cc(OC)cc(OC)c2)c(=O)[nH]c1=O	HIF act inconclusive, Wee1 degr inh 11 | Wee1 degr conf inactive
Cc1ccc(-c2cc(-c3ccccc3)c(C#N)c(N)n2)o1	none
CCOC(=O)c1c(S(=O)(=O)NCc2cccs2)c(C)n(C)c1C	none (no result: Wee1 degr inh)
COc1ccc(OC)c2sc(N3CCN(c4ccccc4)CC3)nc12	Wee1 degr inh 22 | Wee1 degr conf inactive
CC(=O)c1c(COC(=O)c2ccc(C)cc2)nc2ccccc2[n+]1[O-]	Wee1 degr inh 16 | Wee1 degr conf inactive
COc1cc(CNCCCCO)ccc1OCc1ccccc1F	Wee1 degr inh 12 | Wee1 degr conf inactive
COc1cc(SC)ccc1C(=O)Nc1ccc(OCC(=O)N2CCOCC2)cc1	none (no result: Wee1 degr inh)
COc1cc(NC(=O)Cn2ccsc2=N)cc(OC)c1	Wee1 degr inh 13 | Wee1 degr conf inactive
Cc1c(CC(=O)N[C@H](C(=O)O)C(C)C)c(=O)oc2cc3c(cc12)CCC(C)(C)O3	none (no result: Wee1 degr inh)
Cc1cc(OCC(=O)N[C@@H](CSCc2ccccc2)C(=O)O)c2c(C)c(C)c(=O)oc2c1	none (no result: Wee1 degr inh)
CCCCNc1nc(N)nc(-c2cc(Cl)ccc2O)n1	HIF act 13, Wee1 degr inh 14 | Wee1 degr conf inactive
O=C(NCCc1ccc(Cl)cc1)c1ccc(S(=O)(=O)N2CCCC2)cc1	none (no result: KLF5 inh, Wee1 degr inh)
COc1ccc(-c2cc(=O)oc3cc(OCC(=O)NCc4ccccn4)ccc23)cc1	none (no result: Wee1 degr inh)
CCCCn1c(-c2cccs2)nc2nc3ccccc3nc21	Wee1 degr inh 13 | Wee1 degr conf inactive
NS(=O)(=O)c1ccc(NC(=S)NC(=O)c2cccs2)cc1	Wee1 degr inh 19 | Wee1 degr conf inactive
C(=C\c1ccco1)/c1nc2ccccc2[nH]1	Wee1 degr inh 13.6 | Wee1 degr conf inactive
CC(C)N(c1ccccc1)c1ccc(NC(=O)COC(=O)CCN2C(=O)c3cccc([N+](=O)[O-])c3C2=O)cc1	Wee1 degr inh 19.6 | Wee1 degr conf inactive
Cc1cc(NC(=O)CSc2nnc(-c3ccncc3)n2C)n(-c2ccccc2)n1	none
COc1cccc(OC(=O)c2cc3ccccc3oc2=O)c1	Wee1 degr inh 15.5 | Wee1 degr conf inactive
Cc1ccc(-n2nc(C)c3c(C(=O)OCC(=O)N(C)C4CCS(=O)(=O)C4)cc(-c4ccccc4)nc32)cc1 (centres undefined)	none
O=[N+]([O-])c1ccc2c(c1)N([O-])C1(CCCCC1)[N+]2=O	none (no result: aSyn UTR inh, Platelet DG rel, HIF act)
FC(F)(F)c1ccc(NC(=S)NCc2ccccc2)cc1	Wee1 degr inh 19 | Wee1 degr conf inactive
Cc1ccc(S(=O)(=O)N2CCOCC2)cc1NC(=O)COC(=O)Cn1c(C)csc1=O	none (no result: KLF5 inh, Wee1 degr inh)
Cc1ccc(-c2nnc(N)s2)cc1	none
CC(C)COc1ccc(C(=O)Nc2ccc(SC(F)F)cc2)cc1	none
Cc1cccc(NC(=O)CN(C2=NC3CS(=O)(=O)CC3S2)c2ccccc2F)c1 (centres undefined)	none (no result: Wee1 degr inh)
CC1CCCCN1C(=O)CSc1nnc(-c2c[nH]c3ccccc23)o1 (centres undefined)	Wee1 degr inh 13 (no result: HIF act) | Wee1 degr conf inactive
CC1CCCCC1NC(=O)COC(=O)c1c2c(nc3ccccc13)/C(=C/c1ccco1)CC2 (centres undefined)	Wee1 degr inh 11.3 | Wee1 degr conf inactive
Fc1cccc(CSc2nc3ncc(Cl)cc3[nH]2)c1	Wee1 degr inh 11.1 | Wee1 degr conf inactive
CC/C(=N\N=C(/CC)c1ccccc1N)c1ccccc1N	none (no result: KLF5 inh, Wee1 degr inh)
CCc1[nH]nc2c1C1(CCN(C(=O)OCc3ccccc3)CC1)C(C#N)=C(N)O2	Wee1 degr inh 16 | Wee1 degr conf inactive
Cc1ccc(NC(=O)Cn2nnc(-c3ccccc3NC(=O)c3cccs3)n2)cc1	aSyn UTR inh 67.2, Wee1 degr inh 13.6 | Wee1 degr conf inactive
